HT1080 IDH1KD tx: qHTS for induction of synthetic lethality in tumor cells producing 2HG: qHTS for the HT-1080-IDH1KD cell line; HT-1080 IDH1 knockdown viability, ATP luminescence, 48 h; hit rate 2% among 360,000; Potency, µM (top dose mostly 46.1 µM), for inactives: top-dose activity, negative = toxicity, usual class: cytotoxic;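 note: potency is the fitted concentration of half-maximal effect; 0% = DMSO wells and -100% = cell-free medium wells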
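Using the IDH1-knockdown HT-1080 line run in the same batch and compound series as the NT line, viability after 48 h at 37 °C was determined by CellTiter-Glo luminescence and expressed as % activity.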
DT40 TDP1 CPT: qHTS for Inhibitors of human tyrosyl-DNA phosphodiesterase 1 (TDP1): qHTS in cells in presence of CPT; chicken DT40 Tdp1-/-;hTDP1 cells + 20 nM CPT, ATP luminescence, 48 h; Potency, µM (highest dose often 46.2 µM), for inactives: at the top dose activity change, negative = growth inhibition, usual class: inhibitors; hit rate 12% among 420,000; note: potency is the fitted concentration of half-maximal effect; nearly all actives have a fitted effect of over 55% in size
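Chicken DT40 Tdp1-/- cells complemented with human TDP1, 400 cells/well, exposed to compounds plus 20 nM camptothecin for at least 48 h at 37 C; viability read as ATP content by CellTiter-Glo luminescence.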
IL-1B inflam inh: qHTS for Inhibitors of Inflammasome Signaling: IL-1-beta AlphaLISA Primary Screen; activity change, % at 57.5 µM; THP-1 LPS/ATP IL-1B secretion, AlphaLISA, 16 h; hits give low values; hit rate 4.7% among 360,000; in the data active = activity change below about -50%; inconclusive = mostly about -30% to -49%
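THP-1 cells pretreated 1 hr with compounds (up to 57.5 uM final), then stimulated with LPS (250 ng/mL final) plus ATP (1.25 mM final); secreted IL-1B measured by AlphaLISA after 16 hr, decreased signal indicating inhibition.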
DT40 TDP1 no CPT: qHTS for Inhibitors of human tyrosyl-DNA phosphodiesterase 1 (TDP1): qHTS in cells in absence of CPT; hit rate 15% among 420,000; Potency, µM (top dose mostly 46.2 µM), without a hit: at the highest dose activity change, negative = growth inhibition, most hits filed as inhibitors; DT40 Tdp1-/- hTDP1 cells, no CPT, ATP luminescence, 48 h; AID 686978, 2013; note: potency is the fitted concentration of half-maximal effect; nearly all actives have a fitted effect of over 55% in size
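DT40 Tdp1-/-;hTDP1 cells, no CPT (DMSO vehicle only), 400 cells/well; compounds pin-transferred; ≥48 hr, 37 °C; CellTiter-Glo 30 min RT dark, luminescence read.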
ALOX12 inh: Primary qHTS assay for inhibitors of human arachidonate 12S-lipoxygenase (ALOX12): Round 2. Polyunsaturated fatty acid lipoxygenase ALOX12 (Homo sapiens), P18054. purified 12hLO, xylenol orange hydroperoxide absorbance. Potency, µM (titrated, usually from 108 µM), for inactives: at the top dose activity change, negative = inhibition, actives largely listed as inhibitors. hit rate 1.1% among 580,000. AID 1671190, 2021; note: potency is the fitted concentration of half-maximal effect
Target sequence (P18054 whole entry, looked up): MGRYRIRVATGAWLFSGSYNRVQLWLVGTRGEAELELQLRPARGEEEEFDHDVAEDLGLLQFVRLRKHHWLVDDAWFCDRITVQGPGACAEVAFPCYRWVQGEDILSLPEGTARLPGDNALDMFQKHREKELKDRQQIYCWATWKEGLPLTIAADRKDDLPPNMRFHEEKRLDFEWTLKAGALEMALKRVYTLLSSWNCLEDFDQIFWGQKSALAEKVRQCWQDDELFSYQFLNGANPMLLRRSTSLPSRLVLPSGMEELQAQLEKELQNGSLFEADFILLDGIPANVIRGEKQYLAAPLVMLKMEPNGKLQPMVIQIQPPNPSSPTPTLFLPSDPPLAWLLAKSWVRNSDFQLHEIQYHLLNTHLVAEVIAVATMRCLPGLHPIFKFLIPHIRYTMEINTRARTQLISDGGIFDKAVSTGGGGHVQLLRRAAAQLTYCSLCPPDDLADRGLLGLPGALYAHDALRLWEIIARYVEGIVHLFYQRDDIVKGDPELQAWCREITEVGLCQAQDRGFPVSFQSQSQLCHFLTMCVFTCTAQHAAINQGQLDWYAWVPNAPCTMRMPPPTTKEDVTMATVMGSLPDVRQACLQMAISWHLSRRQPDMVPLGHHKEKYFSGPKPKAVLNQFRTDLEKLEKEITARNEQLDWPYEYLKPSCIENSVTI
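Purified human 12hLO (150 nM final) in 25 mM Hepes, 0.01% Triton X-100, pH 7.0 was preincubated 15 min at room temperature with compound. Then 40 uM arachidonic acid was added, 30 min. Hydroperoxide was read by Fe-XO absorbance ratio 573/405 nm.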
HT1080-NT tox: qHTS for induction of synthetic lethality in tumor cells producing 2HG: qHTS for the HT-1080-NT fibrosarcoma cell line; HT-1080-NT fibrosarcoma viability, CellTiter-Glo ATP luminescence, 48 h; AID 686970, 2013; hit rate 1.6% among 360,000; Potency, µM (doses to about 46.1 µM), without a hit: at the highest dose activity, negative = less viability, hits mostly cytotoxic;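 note: NT is the 2HG producing partner of a matched IDH1 knockdown line; potency is the fitted concentration of half-maximal effect; 0% = DMSO-treated cells and -100% = media-only wells without cells; nearly all actives have a fitted effect of over 55% in size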
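Luminescent CellTiter-Glo readout after 48 hours of compound exposure at 37 degrees C defined viability of HT-1080-NT cells. Activity was normalized to DMSO wells and cell-free media wells; concentration-response curves were fitted and assigned curve classes.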
Active calls of the source: *; [ ] = remark or other dose. Only a selection was taken, and hits are over-represented in it overall. Unless noted, calls come from the whole dose curve; as a rule, active = well fitted curve in the direction sought with a large enough effect; inconclusive = small, poorly fitted or top-dose-only effect, or another doubt; inactive = no such curve, though single readings can be large; an effect the other way counts as inactive or inconclusive. Unless noted, % is set by controls: 0 for no effect and ±100 for the full control effect.

Results for COC(=O)c1ccc(NC(=O)COC(=O)c2cn(C)c3ccccc23)cc1 ?
ALOX12 inh: -16.9%

How did COc1cc(C(=O)Nc2ccc(Br)cc2C(=O)c2ccccc2)cc(OC)c1OC do in these assays?
HT1080 IDH1KD tx: -2.5%; DT40 TDP1 CPT: -18.5%; IL-1B inflam inh: -1.8; DT40 TDP1 no CPT: -26.0%; ALOX12 inh: 4.9%; HT1080-NT tox: -0.7%

What do the screens show for `O=C(Nc1cc2c(cc1C(=O)c1ccc(Br)cc1)OCCO2)c1ccc(Cl)cc1`?
DT40 TDP1 CPT: 23.1µM*; DT40 TDP1 no CPT: inconclusive; ALOX12 inh: -25.7%

How did CCC(C)C1NC(=O)C2CCCN2C(=O)C(CC(C)C)OC(=O)CCNC(=O)C(C)N(C)C(=O)C(C(C)C)N(C)C1=O (configuration not stated) do in these assays?
HT1080 IDH1KD tx: 23.1µM*; DT40 TDP1 CPT: 3.26µM*; IL-1B inflam inh: -13.6; DT40 TDP1 no CPT: 4.11µM*; ALOX12 inh: 11.4%; HT1080-NT tox: 18.4µM*

Results for CC1CCN(C[C@H]2CN3CC[C@H]2C[C@@H]3CNC(=O)c2ccc(N(C)C)cc2)CC1 ?
ALOX12 inh: 1.0%[176 µM]

What do the screens show for `CCN(CC)C(=O)c1ccc(NC(=O)COc2ccc([N+](=O)[O-])cc2Cl)cc1`?
HT1080 IDH1KD tx: -0.3%; DT40 TDP1 CPT: inconclusive; IL-1B inflam inh: -6.4; DT40 TDP1 no CPT: 20.6µM*; ALOX12 inh: -6.2%; HT1080-NT tox: -5.7%

How did Cc1ccccc1NCC(=O)N/N=C/C(Br)=C/c1ccccc1 do in these assays?
HT1080 IDH1KD tx: 17.8µM*; DT40 TDP1 CPT: 5.17µM*; IL-1B inflam inh: inconclusive; DT40 TDP1 no CPT: 13µM*; ALOX12 inh: -4.1%; HT1080-NT tox: inconclusive

Results for Cn1cccc1/C=C1\C(=O)NC(=O)N(Cc2ccccc2)C1=O ?
HT1080 IDH1KD tx: inconclusive; DT40 TDP1 CPT: 5.8µM*; IL-1B inflam inh: 39.0; DT40 TDP1 no CPT: 2.06µM*; ALOX12 inh: -29.4%; HT1080-NT tox: inconclusive

Results for COC(=O)C1=C(c2ccc(C(C)=O)cc2)C[C@@H]2CC[C@H]1N2C(=O)N1CCOCC1 ?
HT1080 IDH1KD tx: 0.0%; DT40 TDP1 CPT: -22.4%; IL-1B inflam inh: 12.8; DT40 TDP1 no CPT: inconclusive; ALOX12 inh: -11.4%; HT1080-NT tox: 0.0%

What do the screens show for `Cc1cnc(C2CCC2)n1C1CCNCC1`?
ALOX12 inh: 65.2%

What do the screens show for `Oc1cc(O)c2c(c1)OC(c1cc(O)c(O)c(O)c1)C(O)C2` (configuration not stated)?
DT40 TDP1 CPT: 3.26µM*; DT40 TDP1 no CPT: inconclusive

How did CC(=O)c1c(O)cc2c3c1OC(C)(C)C1CCC(C)(CC31)O2 (configuration not stated) do in these assays?
HT1080 IDH1KD tx: -3.8%; DT40 TDP1 CPT: 20.6µM*; IL-1B inflam inh: 2.0; DT40 TDP1 no CPT: 13µM*; ALOX12 inh: 15.6%; HT1080-NT tox: -0.5%

Results for Cc1ccc(-n2c(-c3cccs3)nc3ccccc3c2=O)cc1 ?
HT1080 IDH1KD tx: 8.9%; DT40 TDP1 CPT: 9.2µM*; IL-1B inflam inh: -22.3; DT40 TDP1 no CPT: 11.6µM*; ALOX12 inh: -19.0%; HT1080-NT tox: 11.9%

Results for Cn1c(CN2CCCCC2)nc2cc(NC(=O)c3cccc(Br)c3)ccc21 ?
HT1080 IDH1KD tx: inconclusive; DT40 TDP1 CPT: inconclusive; IL-1B inflam inh: -78.4*; DT40 TDP1 no CPT: inconclusive; ALOX12 inh: -5.6%; HT1080-NT tox: inconclusive

What do the screens show for `CC(C)OP(=O)(OC(C)C)C(Nc1ccccc1)c1cccc2c1OCO2` (configuration not stated)?
HT1080 IDH1KD tx: -2.0%; DT40 TDP1 CPT: inconclusive; IL-1B inflam inh: -19.0; DT40 TDP1 no CPT: inconclusive; ALOX12 inh: 8.7%; HT1080-NT tox: 1.7%

What do the screens show for `CC(=O)OC1CC(OC2C(O)CC(OC3C(O)CC(OC4CC(O)C5(C)C(CC[C@@H]6[C@@H]5CCC5(C)C(C7=CC(=O)OC7)CCC65O)C4)OC3C)OC2C)OC(C)C1O` (some centres not stated)?
ALOX12 inh: 4.6%

Results for NNC(=O)CN1C(=O)CN=C(c2ccccc2)c2cc(Br)ccc21 ?
HT1080 IDH1KD tx: 10.9%; DT40 TDP1 CPT: 1.9%; DT40 TDP1 no CPT: -8.7%; ALOX12 inh: 174.9%; HT1080-NT tox: 8.8%

Results for O=C1N(Cc2ccccn2)C[C@H]2CN(Cc3cccnc3)CCN12 ?
ALOX12 inh: 115.0%[176 µM]

How did CCCS(=O)(=O)N1[C@H]2CC[C@@H]1c1cnc(-c3ccc(F)cc3)nc1C2 do in these assays?
ALOX12 inh: 14.2%

How did COC(=O)[C@@]12CCCCN1[C@H](c1ccc(-c3ccc(Cl)c(Cl)c3)c(OC)c1)[C@@H]1C(=O)N(C)C(=O)[C@@H]12 do in these assays?
HT1080 IDH1KD tx: 7.5%; DT40 TDP1 CPT: 11.6µM*; IL-1B inflam inh: -51.6*; DT40 TDP1 no CPT: 10.3µM*; ALOX12 inh: 14.8%; HT1080-NT tox: -2.3%

Results for O=C(NC[C@H]1C[C@@H]2CCN1C[C@@H]2CN1CCC(Cc2ccccc2)CC1)Nc1ccsc1 ?
ALOX12 inh: -5.2%

What do the screens show for `COP(=O)(OC)c1nc(-c2cccc3ccccc23)oc1NCCc1ccccc1`?
HT1080 IDH1KD tx: inconclusive; DT40 TDP1 CPT: inconclusive; IL-1B inflam inh: -95.3*; DT40 TDP1 no CPT: inconclusive; ALOX12 inh: -25.8%; HT1080-NT tox: inconclusive

Results for Cc1noc(C)c1S(=O)(=O)N1[C@H]2CC[C@@H]1c1cnc(-c3ccccc3)nc1C2 ?
ALOX12 inh: 6.4%

Results for O=C(CN1C(=O)CN=C(c2ccccc2F)c2cc(Cl)ccc21)Nc1ccccc1C(F)(F)F ?
ALOX12 inh: 15.6%

What do the screens show for `CCC1C(c2cc(OC)c(OC)c(OC)c2)c2cc3c(cc2OC1N1CCCC1)OCO3` (configuration not stated)?
HT1080 IDH1KD tx: inconclusive; DT40 TDP1 CPT: 5.17µM*; IL-1B inflam inh: -18.3; DT40 TDP1 no CPT: 4.11µM*; ALOX12 inh: inconclusive; HT1080-NT tox: inconclusive

What do the screens show for `CC(C)NC1CNC1`?
ALOX12 inh: 43.0%[365 µM]

Results for O=C1Nc2ccccc2/C1=C/c1nc2ccccc2c(=O)n1-c1ccc(O)cc1 ?
HT1080 IDH1KD tx: inconclusive; DT40 TDP1 CPT: inconclusive; DT40 TDP1 no CPT: inconclusive; ALOX12 inh: -5.2%; HT1080-NT tox: inconclusive

Screens deposited in PubChem by National Center for Advancing Translational Sciences (NCATS).
